High-throughput results: PubChem BioAssay, National Center for Advancing Translational Sciences (NCATS)
LmPK inh – inhibitors of Leishmania mexicana pyruvate kinase | Q27686 | purified LmPK, Kinase-Glo ATP luminescence, 1 h | Potency, µM (doses to about 57.5 µM), for inactives: at the top dose activity change, negative = inhibition, most hits filed as inhibitors | hit rate 0.37% among 290,000; active means well fitted curve in the direction sought with a large enough effect; inconclusive means small, poorly fitted or top-dose-only effect, or another doubt; inactive means no such curve, though single readings can be large; an effect the other way counts as inactive or inconclusive; further: potency means the concentration at half of the fitted maximal effect; on the % scale 0 is the no-effect control and ±100 the full control effect
Target sequence (Q27686 whole entry, looked up): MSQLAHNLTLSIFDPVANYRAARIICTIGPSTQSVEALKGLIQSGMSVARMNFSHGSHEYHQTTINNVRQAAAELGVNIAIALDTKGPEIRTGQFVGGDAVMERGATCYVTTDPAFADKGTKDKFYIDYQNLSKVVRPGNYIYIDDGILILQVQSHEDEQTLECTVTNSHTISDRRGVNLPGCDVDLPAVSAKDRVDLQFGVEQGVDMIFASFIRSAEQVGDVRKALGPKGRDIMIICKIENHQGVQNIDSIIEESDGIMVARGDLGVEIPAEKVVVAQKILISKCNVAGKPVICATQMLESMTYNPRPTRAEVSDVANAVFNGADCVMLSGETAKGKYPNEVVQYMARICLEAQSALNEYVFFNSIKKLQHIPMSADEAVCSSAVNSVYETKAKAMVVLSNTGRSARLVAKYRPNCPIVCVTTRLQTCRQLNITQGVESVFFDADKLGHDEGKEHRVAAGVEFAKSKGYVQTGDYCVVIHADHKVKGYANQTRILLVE
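Kinase-Glo luminescence read after 1 h RT reaction of 0.1 nM LmPK with 0.5 mM PEP and 0.1 mM ADP. Activity scaled between uninhibited and enzyme-free controls.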
RE007 growth inh – less growth of the S. pombe RE007 Vpr strain; Potency, µM (titrated, usually from 92.2 µM), without a hit: top-dose activity change, negative = less growth, hits mostly inhibitors; S. pombe RE007 Vpr strain, BacTiter-Glo ATP luminescence, 24 h; hit rate 0.21% among 360,000; AID 651644; active means well fitted falling curve with a large enough effect; inconclusive means small, poorly fitted or top-dose-only effect; inactive means no such curve, though single readings can be large or run the other way; further: potency means the concentration at half of the fitted maximal effect; on the % scale 0 is the no-effect control and ±100 the full control effect; nearly all actives have a fitted effect of over 50% in size
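Fission yeast RE007 carrying one integrated HIV-1 vpr copy, seeded at OD 0.01 in PMG+AL medium with 23 nL pinned compound. Grown 24 h at 30 degrees; viability read by BacTiter-Glo luminescence after 5 min.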
TbPYK inhibitor – inhibitors of Trypanosoma brucei pyruvate kinase; Potency, µM (series often up to 76.8 µM), inactives show at the top dose activity, negative = inhibition, most hits filed as inhibitors; AID 624173; hit rate 0.12% among 410,000; Q57TT1; TbPYK enzyme, Kinase-Glo Plus ATP luminescence, 45 min; active means well fitted curve in the direction sought with a large enough effect; inconclusive means small, poorly fitted or top-dose-only effect, or another doubt; inactive means no such curve, though single readings can be large; an effect the other way counts as inactive or inconclusive; further: potency means the concentration at half of the fitted maximal effect; on the % scale 0 is the no-effect control and ±100 the full control effect; nearly all actives have a fitted effect of over 50% in size
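Screened from lowest to highest concentration, compounds were pinned into TbPYK/substrate mixtures, and ADP (130 uM final) was added. Plates sat at room temperature for 45 min prior to Kinase-Glo Plus detection by luminescence.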
NS1 inh – inhibitors of influenza NS1 protein function; Potency, µM (top dose mostly 46.1 µM), without a hit: at the top dose activity, positive = more growth; AID 2326; hit rate 0.4% among 270,000; further: potency means the concentration at half of the fitted maximal effect; actives are rising curves; nearly all actives have a fitted effect of over 50% in size
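Read-out: OD600 growth recovery of NS1-expressing budding yeast. Cells grown overnight at 30C in -URA glucose medium, washed, resuspended and diluted 1:100 in 2% galactose assay medium, pH 6.0. Same strain lacking NS1 served as positive control.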
NS1 inh valid – validation of influenza NS1 protein function inhibitors; AID 492980; influenza NS1 function cell assay, 15-point titration; shares compounds with NS1 inh; activity change, negative = inhibition, % at 32.9 µM; 1,400 tested, under 10 active; further: 0% is about no effect
Flu PR8 replic – influenza NS1 inhibitors: inhibition of influenza A/PR/8/34 replication | shares compounds with NS1 inh | MDCK infected influenza A/PR/8/34, virus titer TCID50; stronger effect = lower value | virus titer (log TCID50), log10 TCID50 at 5 µM | hit rate 30% among 95 | AID 504647; call rule not given here
* = called active by the depositor; ? = inconclusive; . = not tested or not shown; [ ] = dose if it differs, or a comment. Rows were chosen to be rich in hits. Some 0.77% of all compounds tested hit in one or more screens of this group. Unless noted, the call rests on the fitted dose curve.

SMILES	LmPK inh	RE007 growth inh	TbPYK inhibitor	NS1 inh	NS1 inh valid	others
CCCCC(=O)Nc1ccc2c(c1)nc1n2CCSC1	5.5%	2.0%	-2.5%	8.91µM*	-11.8
CCOC(=O)C1CCN(C(=O)CN(Cc2ccccc2)S(C)(=O)=O)CC1	0.6%	10.4%	2.2%	14.1µM*	11.4
C=CCn1c(-c2cccc(OC)c2OC)n[nH]c1=S	0.5%	-0.1%	?	-7.0%	.
C(=N\n1cnnc1SCc1ccccc1)/c1ccco1	-3.2%	-13.0%	6.8%	1.12µM*	-15.5
CN1CCc2c(sc3c2c(=O)n(-c2ccccc2)c2nnc(SCc4ccc(Cl)cc4)n32)C1	3.4%	-4.0%	?	12.6µM*	14.1
CCn1c2ccccc2c2cc(N=C3SC(CC(=O)Nc4ccccc4OC)C(=O)N3C)ccc21 (stereo unspecified)	4.1%	-4.5%	-3.9%	3.98µM*	-25.3
COc1ccc(C2NC(=O)NC(C)=C2C(=O)OC2CCC(C)CC2)cc1 (stereo unspecified)	1.7%	-4.2%	1.9%	?	5.8
CSc1ccc(C(c2c(C)[nH][nH]c2=O)c2c(C)[nH][nH]c2=O)cc1	-4.0%	-10.4%	0.5%	3.16µM*	?
Cc1nn(C)c(C)c1CCC(=O)N1CCCC(N2CCN(c3ccc(F)cc3)CC2)C1 (stereo unspecified)	6.0%	-10.5%	-7.5%	?	-8.8
CCOc1ccccc1CNC(=O)c1cn(-c2ccc(OC)cc2)c(=O)c2ccccc12	.	.	5.8%	.	.
COc1cccc(CN2CC(O)=C(c3nc(-c4ccc(Cl)cc4)cs3)C2=N)c1	1.1%	-1.4%	2.1%	5.01µM*	7.0
Cc1ccnc(NC(=O)CCC(=O)N(CC(=O)NC2CCCCC2)c2ccc3c(c2)OCO3)c1	-2.2%	7.3%	-8.2%	22.4µM*	-8.9
N[C@@H](CC1=CS(=O)(=O)c2ccc(Cl)cc21)C(=O)O	.	.	.	7.9%	.
CC(=O)c1ccc(NC(=O)C(C)O/N=C(\N)c2ccccc2)cc1 (stereo unspecified)	.	-2.9%	-4.4%	.	.
Sc1ccc2ccccc2c1CNCc1ccccc1	.	.	.	-0.3%	.
COc1ccc(CN2C(=O)C(CC(=O)NCCCCc3ccccc3)CC(C(=O)N(C)C)=C2C)cc1 (stereo unspecified)	.	-4.7%	-2.0%	.	.
O=C(N/N=C/c1ccccc1)c1ccc(N2CCOCC2)c([N+](=O)[O-])c1	-0.5%	9.2%	5.3%	?	.
CC(=O)Nc1ccc(Nc2ncnc3ccccc23)cc1	-2.2%	.	.	?	11.4	Flu PR8 replic=8.5
CCc1ccc(C2=NN(CCC(=O)NCCc3ccccc3)C(=O)CC2)cc1	.	.	1.6%	.	.
COCC(=O)Nc1ccc2nc3n(c(=O)c2c1)CCCCC3	3.2%	18.1%	1.8%	?	-5.2
Cc1nc(Nc2nc(CSc3nc4ccccc4[nH]3)cc(=O)[nH]2)nc2ccccc12	1.5%	14.0%	0.6%	14.1µM*	13.2
Cc1nc2scc(-c3ccccc3)c2c(=O)n1N	8.7%	1.5%	-0.3%	-15.2%	.
O=C1C2CCCN2C(c2ccccc2)N1c1ccc(F)cc1 (stereo unspecified)	2.1%	-2.4%	-5.2%	7.2%	.
Cc1cccc(-n2c(=S)[nH]c3c(oc4ccccc43)c2=O)c1	-3.9%	.	-20.3%	?	7.7
CCCCC1=CC2=CC(=O)C(C)(OC(=O)CC)C(=O)C2=CN1CCc1ccccn1 (stereo unspecified)	-6.7%[11.5 µM]	9.3%	-10.5%	?	7.5
SMILES	LmPK inh	RE007 growth inh	TbPYK inhibitor	NS1 inh	NS1 inh valid	others
COc1ccc(CNC(=O)Cc2coc3ccc(C)cc23)cc1	.	.	-0.1%	.	.
COc1ccc(-c2cnnn2-c2ccc(NC(=O)c3ccc(S(=O)(=O)N4CCCCC4)cc3)cc2)cc1OC	0.2%	6.5%	0.3%	5.01µM*	30.6	Flu PR8 replic=7.33*
O=[N+]([O-])c1ccc(N2CCN(S(=O)(=O)c3ccccc3[N+](=O)[O-])CC2)cc1NCc1cccnc1	1.3%	4.2%	1.2%	14.1µM*	30.9
Cc1nc2sccn2c1-c1csc(NCc2ccccc2)n1	-4.2%	1.5%	7.0%	?	-28.6
Cc1ccc(C(=O)/C=C/Nc2ccccc2C(N)=O)o1	-26.6%	-4.2%	-5.5%	-20.2%	.
COc1ccc(NC(=S)N(CCc2c(C)[nH]c3ccc(C)cc23)Cc2cccs2)cc1	1.8%	-3.0%	-3.5%	11.2µM*	-24.8
Cc1ccc(C(=O)O)cc1NC(=S)NC(=O)Cc1ccccc1	-3.5%	20.1%	-0.8%	0.4%	.
CCOc1cc(-c2c(C#N)c(=O)[nH]c3c2c(C)nn3-c2ccc(F)cc2)ccc1O	3.6%	13.2%	3.6%	7.94µM*	25.7	Flu PR8 replic=4*
CCCCc1ccc(NC(=O)CSC2=C(C#N)C(c3ccco3)C3=C(CCCC3=O)N2)cc1 (stereo unspecified)	8.5%	0.1%	-0.1%	20µM*	?
O=C(/C=C/c1ccc(O)c(O)c1)c1ccccc1O	?	?	-23.3%	-74.8%	.
CCOc1ccccc1CNC(=O)Cn1cc2c(n1)-c1c(oc(C(=O)N3CCCC3)c1C)CC2	.	.	-8.8%	.	.
CCN(CC)C(=O)c1sc2c(c1C)c(=O)n(-c1ccccc1)c(=O)n2Cc1c(C)cc(C)cc1C	.	.	0.1%	.	.
CCN(CC)C(=O)c1sc2nc(-c3cccs3)cc(-c3ccc(Cl)cc3)c2c1N	-1.4%	2.4%	-16.3%	4.47µM*	?
Cc1ccc(-c2cc(C(=O)Nc3cccnc3)c3ccccc3n2)o1	-8.7%	1.2%	?	-3.2%	.
CC/C(=N\NC(=O)c1ccc(CN(C)S(=O)(=O)c2ccc(C)cc2)cc1)c1ccc(OC(F)F)cc1	1.9%	32.6%	11.4%	?	13.7
COc1ccc(/C(C)=N\NS(C)(=O)=O)c(OC)c1	3.2%	-11.8%	2.4%	?	-3.5
O=S(=O)(NCCc1nnc2ccc(SCc3ccccc3Cl)nn12)c1ccccc1	.	.	3.4%	.	.
COc1cc2c(cc1O)CCN[C@@]21CS[C@H]2c3c(OC(C)=O)c(C)c4c(c3C(COC1=O)N1C2C2c3c(cc(C)c(OC)c3O)CC([C@@H]1O)N2C)OCO4 (stereo partly specified)	.	.	-3.2%	.	.
CCCCOC(=O)c1ccc(NC(=O)c2cc3c(=O)n4cccc(C)c4nc3s2)cc1	.	.	-0.4%	.	.
CCOc1ccc(C2N(c3ccc(Cl)cc3)C(=O)C3CCCN32)cc1OC (stereo unspecified)	-2.8%	-11.5%	3.8%	7.94µM*	35.9
CCOC(=O)C1CCCN(C(=O)Cn2sc3nc(C)cc(C)c3c2=O)C1 (stereo unspecified)	1.7%	?	?	5.01µM*	?
COc1ccc(OC)c(S(=O)(=O)N2CCCC2C(=O)N2CCc3ccccc3C2)c1 (stereo unspecified)	0.8%	-16.6%	0.1%	?	?
CC[C@H]1OC(=O)[C@H](C)C(=O)[C@H](C)[C@@H](OC2O[C@H](C)C[C@H](N(C)C)[C@@H]2O)[C@@](C)(OC)C[C@@H](C)C(=O)[C@@H](C)C2N(CCCCn3cnc(-c4cccnc4)c3)C(=O)O[C@@]21C (stereo partly specified)	.	.	1.7%	.	.
Cc1cc(C)n2nc(SCC(=O)Nc3c(C)n(C)n(-c4ccccc4)c3=O)nc2n1	5.4%	12.5%	1.1%	5.01µM*	7.7
